Measurements published in PubChem BioAssay AID651822 (The Scripps Research Institute Molecular Screening Center, 2012).
The campaign covered roughly 2,300 compounds. About 970 (42%) were called active. The set was probably picked from earlier hits. Only a sample is shown. A number with no mark means an inactive call. Cut-off read from the data, not from the text of the source: active = inhibition above about 4.5%; inactive = the rest.

Test system: Methionine sulfoxide reductase A (Bos taurus)
Test: bovine MsrA inhibitors, retest, confirmation, biochemical, absorbance, HTS (AID 651822);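 note: coupled to thioredoxin reductase with NADPH and selenocystamine and DMSO as substrate; 0% = vehicle only and 100% = full effect of reference inhibitor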
Settings: purified bovine MsrA, absorbance read-out; at 15.5 µM; active compounds read high

Compound	inhibition
CCOc1ccc(-c2cc(C)[n+](CCN(CC)CC)c(-c3ccc(OCC)cc3)c2)cc1	3.69%
CCCCC(=O)N/N=C/c1c(O)n(CC)c(=S)n(CC)c1=O	6.08% (active)
COc1ccc(C(=O)C2CCCN(Cc3ccc(C)s3)C2)cc1OC (stereo not drawn)	-0.82%
